This passage reports inhibition results from PubChem BioAssay.

The structures appear in SMILES notation. Values without a mark were called inactive. Activity calls are given as the source filed them.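 How the source made its calls, unless noted: active means mean inhibition above 46.68%, the untreated control wells mean plus 3 SD; inactive means the rest.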

Experiment [1] deals with Nuclear receptor coactivator 3 (Homo sapiens) (UniProt Q9Y6Q9). The experiment in a line: NCOA3 GAL4-fusion reporter inhibition – cell-based, luminescence, quadruplicate, confirmation (AID 588792;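 active means mean inhibition over 43.08%, the solvent-only control mean plus 3 SD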;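 further: 0% = DMSO treated cells and 100% = gossypol at 36 µM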). Particulars: HEK293 GAL4-SRC3 luciferase reporter, at 3.6 µM, active compounds read high. Background: In a reporter assay the amount or activity of a reporter protein is the signal.
Sequence of Nuclear receptor coactivator 3 (Homo sapiens) (Q9Y6Q9 whole entry, looked up, the tested form may be a part): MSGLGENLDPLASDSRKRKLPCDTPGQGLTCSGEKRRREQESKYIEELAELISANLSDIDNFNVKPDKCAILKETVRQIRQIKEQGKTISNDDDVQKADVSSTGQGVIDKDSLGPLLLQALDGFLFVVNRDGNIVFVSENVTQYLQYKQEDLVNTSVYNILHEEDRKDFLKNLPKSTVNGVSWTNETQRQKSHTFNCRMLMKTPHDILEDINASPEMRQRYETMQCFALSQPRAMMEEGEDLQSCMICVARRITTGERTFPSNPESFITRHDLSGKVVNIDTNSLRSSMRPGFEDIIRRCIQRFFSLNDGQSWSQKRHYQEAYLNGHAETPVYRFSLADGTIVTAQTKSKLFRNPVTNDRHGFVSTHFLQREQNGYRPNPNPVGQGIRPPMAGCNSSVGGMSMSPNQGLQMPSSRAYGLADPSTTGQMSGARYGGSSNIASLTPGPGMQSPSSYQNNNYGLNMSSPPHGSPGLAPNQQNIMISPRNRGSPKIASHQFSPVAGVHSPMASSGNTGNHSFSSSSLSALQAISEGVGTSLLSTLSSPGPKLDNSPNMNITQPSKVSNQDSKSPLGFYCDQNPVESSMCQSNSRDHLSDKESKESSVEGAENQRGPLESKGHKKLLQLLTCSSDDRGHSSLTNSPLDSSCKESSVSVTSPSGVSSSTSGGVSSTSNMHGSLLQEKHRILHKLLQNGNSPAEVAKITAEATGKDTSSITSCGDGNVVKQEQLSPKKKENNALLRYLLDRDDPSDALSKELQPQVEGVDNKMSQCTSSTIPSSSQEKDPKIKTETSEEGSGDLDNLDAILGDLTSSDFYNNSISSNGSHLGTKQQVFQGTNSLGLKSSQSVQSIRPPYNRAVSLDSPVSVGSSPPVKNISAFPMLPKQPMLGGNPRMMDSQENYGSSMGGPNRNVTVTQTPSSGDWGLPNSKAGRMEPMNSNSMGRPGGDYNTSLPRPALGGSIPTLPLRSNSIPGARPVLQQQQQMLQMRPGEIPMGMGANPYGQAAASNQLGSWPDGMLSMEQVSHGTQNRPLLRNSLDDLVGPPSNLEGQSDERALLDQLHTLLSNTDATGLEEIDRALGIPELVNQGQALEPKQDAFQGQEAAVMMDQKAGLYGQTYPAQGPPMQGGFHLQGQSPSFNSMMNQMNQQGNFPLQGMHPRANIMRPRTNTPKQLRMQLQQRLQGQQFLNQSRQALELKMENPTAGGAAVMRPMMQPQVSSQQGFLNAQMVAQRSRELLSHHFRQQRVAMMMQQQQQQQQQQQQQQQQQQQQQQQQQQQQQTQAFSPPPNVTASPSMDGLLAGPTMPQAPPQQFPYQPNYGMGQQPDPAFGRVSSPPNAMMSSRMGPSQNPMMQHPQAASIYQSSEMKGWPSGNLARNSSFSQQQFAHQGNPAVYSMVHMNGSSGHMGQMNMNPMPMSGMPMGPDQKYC
The subject of experiment [2] is transactivating tegument protein VP16 (Human herpesvirus 1), Gal4-VP16 luciferase reporter. Nature of the experiment: repression of VP16-driven luciferase reporter – cell-based, luminescence, high throughput, counter-screen for SRC3 inhibitor project (AID 588794; in the data active means inhibition above about 30%). Particulars: mammalian cells, at 3.6 µM, active compounds read high.
In experiment [3] the target is Nuclear receptor coactivator 1 (Homo sapiens) (UniProt Q15788). The experiment in a line: NCOA1 GAL4-fusion reporter inhibition – cell-based, luminescence, quadruplicate, confirmation (AID 588820).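 Further: 0% = DMSO wells and 100% = gossypol 36 µM treated wells.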 Particulars: HEK293 GAL4-SRC1 luciferase reporter, at 3.6 µM, active compounds read high.
Sequence of Nuclear receptor coactivator 1 (Homo sapiens) (Q15788 whole entry, looked up, the tested form may be a part): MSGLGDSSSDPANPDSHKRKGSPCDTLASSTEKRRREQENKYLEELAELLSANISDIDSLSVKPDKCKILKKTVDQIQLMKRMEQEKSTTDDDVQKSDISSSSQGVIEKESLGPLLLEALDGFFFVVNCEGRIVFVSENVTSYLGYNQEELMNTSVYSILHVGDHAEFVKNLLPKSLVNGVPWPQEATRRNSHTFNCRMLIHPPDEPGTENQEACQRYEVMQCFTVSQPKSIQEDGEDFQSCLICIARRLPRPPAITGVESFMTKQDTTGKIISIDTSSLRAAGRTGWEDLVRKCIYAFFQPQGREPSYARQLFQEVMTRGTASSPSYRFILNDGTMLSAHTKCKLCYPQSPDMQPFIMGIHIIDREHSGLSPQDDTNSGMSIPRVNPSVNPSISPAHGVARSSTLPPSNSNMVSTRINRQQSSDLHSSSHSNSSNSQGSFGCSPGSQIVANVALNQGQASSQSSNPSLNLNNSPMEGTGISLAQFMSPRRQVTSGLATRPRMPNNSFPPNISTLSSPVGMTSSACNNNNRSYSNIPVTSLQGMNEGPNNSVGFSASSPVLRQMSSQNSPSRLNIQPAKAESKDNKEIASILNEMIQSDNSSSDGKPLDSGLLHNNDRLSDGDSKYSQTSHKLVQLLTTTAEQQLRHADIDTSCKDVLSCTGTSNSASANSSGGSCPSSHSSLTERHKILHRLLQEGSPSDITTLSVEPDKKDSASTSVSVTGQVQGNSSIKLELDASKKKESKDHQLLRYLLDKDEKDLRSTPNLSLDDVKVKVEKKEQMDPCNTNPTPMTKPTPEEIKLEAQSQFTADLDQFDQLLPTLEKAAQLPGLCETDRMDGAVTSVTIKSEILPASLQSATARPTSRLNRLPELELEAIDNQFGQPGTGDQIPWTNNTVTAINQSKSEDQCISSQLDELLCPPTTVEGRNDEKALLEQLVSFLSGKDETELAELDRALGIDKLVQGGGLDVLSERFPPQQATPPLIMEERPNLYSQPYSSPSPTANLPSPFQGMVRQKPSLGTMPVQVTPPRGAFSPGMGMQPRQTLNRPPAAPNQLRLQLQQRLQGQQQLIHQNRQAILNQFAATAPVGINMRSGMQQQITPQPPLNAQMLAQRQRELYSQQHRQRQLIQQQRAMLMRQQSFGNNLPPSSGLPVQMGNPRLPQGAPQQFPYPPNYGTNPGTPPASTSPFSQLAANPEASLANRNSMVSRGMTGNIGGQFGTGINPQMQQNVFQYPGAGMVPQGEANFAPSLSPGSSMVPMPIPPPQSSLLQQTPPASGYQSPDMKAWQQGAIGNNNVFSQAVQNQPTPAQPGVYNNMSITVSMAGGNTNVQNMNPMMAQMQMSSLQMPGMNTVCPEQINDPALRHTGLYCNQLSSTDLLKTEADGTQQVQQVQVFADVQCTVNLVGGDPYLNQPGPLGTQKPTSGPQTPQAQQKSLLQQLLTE
Experiment [4] in a line: repression of VP16-driven luciferase reporter – cell-based, luminescence, high throughput, counter-screen for SRC1 inhibitor project (AID 588824; in the data active means inhibition above about 25%). The note with it: cell-based VP16 transactivation luciferase luminescence; at 3.6 µM; active compounds read high.
The test system of experiment [5] is transactivating tegument protein VP16 (Human herpesvirus 1). Nature of the experiment: compounds suppressing VP16-driven luciferase signal – cell-based, luminescence, single concentration, counter-screen for SRC2 inhibitor project (AID 652007; in the data active means inhibition above about 36%). The note with it: cell-based VP16 transactivation luciferase reporter, at 8.9 µM, active compounds read high. In general terms: A counterscreen serves to expose hits that act by an unwanted route or on another target.

Experiment [6] concerns the target Nuclear receptor coactivator 2 (Homo sapiens) (UniProt Q15596). The experiment in a line: inhibition of GAL4-SRC2 driven luciferase expression – cell-based, luminescence, HEK293, triplicate, confirmation (AID 652008;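 active means mean inhibition above 46.5%, the solvent-only control mean plus 3 SD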;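 further: 0% = DMSO-treated cells and 100% = Gossypol at 36 µM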). Particulars: HEK293 GAL4-SRC2 luciferase reporter, at 8.9 µM, active compounds read high.

Sequence of Nuclear receptor coactivator 2 (Homo sapiens) (Q15596 whole entry, looked up, the tested form may be a part): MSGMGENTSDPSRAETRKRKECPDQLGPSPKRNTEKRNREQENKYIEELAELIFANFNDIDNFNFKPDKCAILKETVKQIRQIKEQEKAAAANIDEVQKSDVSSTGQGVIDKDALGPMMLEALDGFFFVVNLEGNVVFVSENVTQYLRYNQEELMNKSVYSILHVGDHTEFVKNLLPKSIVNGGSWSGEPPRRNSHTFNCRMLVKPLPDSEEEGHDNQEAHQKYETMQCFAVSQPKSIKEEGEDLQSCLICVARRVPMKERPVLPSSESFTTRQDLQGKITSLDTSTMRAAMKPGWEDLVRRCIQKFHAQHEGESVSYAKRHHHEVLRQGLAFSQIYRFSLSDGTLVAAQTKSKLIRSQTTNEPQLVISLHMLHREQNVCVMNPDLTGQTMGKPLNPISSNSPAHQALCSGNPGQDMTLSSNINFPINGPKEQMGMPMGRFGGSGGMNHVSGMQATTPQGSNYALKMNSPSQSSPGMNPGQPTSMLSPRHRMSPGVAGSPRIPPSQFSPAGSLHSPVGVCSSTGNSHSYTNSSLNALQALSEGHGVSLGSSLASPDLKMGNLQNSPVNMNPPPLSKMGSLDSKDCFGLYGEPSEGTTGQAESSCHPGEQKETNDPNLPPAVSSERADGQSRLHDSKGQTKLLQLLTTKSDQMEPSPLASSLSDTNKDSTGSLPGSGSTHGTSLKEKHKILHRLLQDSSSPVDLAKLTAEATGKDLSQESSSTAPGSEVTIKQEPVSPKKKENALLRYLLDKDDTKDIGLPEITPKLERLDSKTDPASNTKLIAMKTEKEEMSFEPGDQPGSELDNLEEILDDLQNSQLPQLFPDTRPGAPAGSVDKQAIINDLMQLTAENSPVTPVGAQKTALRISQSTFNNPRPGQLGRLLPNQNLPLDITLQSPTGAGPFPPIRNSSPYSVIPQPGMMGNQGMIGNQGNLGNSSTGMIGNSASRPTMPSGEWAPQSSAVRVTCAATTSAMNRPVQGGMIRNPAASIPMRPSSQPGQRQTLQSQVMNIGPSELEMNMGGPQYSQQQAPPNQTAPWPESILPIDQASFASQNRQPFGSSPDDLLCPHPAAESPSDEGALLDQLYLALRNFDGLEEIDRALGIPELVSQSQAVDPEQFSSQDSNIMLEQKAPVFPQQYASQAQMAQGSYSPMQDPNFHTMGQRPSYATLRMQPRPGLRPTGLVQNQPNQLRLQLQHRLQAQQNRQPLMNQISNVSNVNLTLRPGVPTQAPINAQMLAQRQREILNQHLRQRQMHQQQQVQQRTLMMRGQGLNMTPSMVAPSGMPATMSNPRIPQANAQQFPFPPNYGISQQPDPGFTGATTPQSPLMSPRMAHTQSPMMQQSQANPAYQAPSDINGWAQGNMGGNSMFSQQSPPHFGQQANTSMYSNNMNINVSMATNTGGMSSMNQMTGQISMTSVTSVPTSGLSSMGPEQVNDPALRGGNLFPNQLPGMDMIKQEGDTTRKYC

Broadly, the inhibition is the relative decrease from the control value, in per cent. As to `COc1ccc(/C=C2\SC(=S)N(CCCC(=O)N3CCCCC3CCO)C2=O)cc1` (configuration not stated), the inhibition in experiment [1] is 20.9%; in experiment [2], 17.1%; in experiment [3], 4.91%; in experiment [4], 13.6%; in experiment [5] it was 61% (active); in experiment [6], 65.9% (active).

Take `CC1(C)Cc2c(ccc3ccccc23)C(=O)N1`: the inhibition in experiment [1] was 55.7% (active); in experiment [2], 37.2% (active); in experiment [3], 55% (active); in experiment [4] it was 23.7%; in experiment [5], -22.7%; in experiment [6], 32.1%.

For the compound `Cc1cc(C(=O)CN2C(=O)c3ccccc3S2(=O)=O)c(C)n1C(C)C`, the inhibition in experiment [1] was 31.4%; in experiment [2] it was 24.3%; in experiment [3], -24.8%; in experiment [4], 12.9%; in experiment [5], 29.6%; in experiment [6], 59.6% (active).

In the case of `COc1ccc(-c2cc(=O)oc3c(C)c(O)ccc23)cc1`, the inhibition in experiment [1] was 49.4% (active); in experiment [2], 39.7% (active); in experiment [3], 50.3% (active); in experiment [4], 26.4% (active); in experiment [5], -7.99%; in experiment [6], 23.3%.

On to `O=c1cc(-c2ccccc2Cl)oc2c([N+](=O)[O-])c(O)cc(O)c12`, for which the inhibition in experiment [1] is 61.5% (active); in experiment [2], 44.4% (active); in experiment [3] it was 51.9% (active); in experiment [4], 37% (active); in experiment [5], 4.67%; in experiment [6], 52.9% (active).

On to `CC(=O)Nc1nc(-c2ccc3c(c2)CC(C)N3C(=O)C2CC2)c(C)s1` (configuration not stated), for which the inhibition in experiment [1] was 72.6% (active); in experiment [2], 58.6% (active); in experiment [3], 50.6% (active); in experiment [4] it was 62.7% (active); in experiment [5] it was -4.55%; in experiment [6], 41.8%.

Consider `Cc1cc(/C=N/Nc2ncnc(N)c2[N+](=O)[O-])c(C)n1-c1ccccc1`, for which the inhibition is 26% in experiment [1]; 12.4% in experiment [2]; -28.1% in experiment [3]; -10.1% in experiment [4]; 23.9% in experiment [5]; 61.2% (active) in experiment [6].

Take `COc1ccc(/C=C2/SC(=S)N(CCCC(=O)Nc3ccccc3C(=O)O)C2=O)cc1`: the inhibition in experiment [1] is 22%; in experiment [2], 11.6%; in experiment [3] it was -7.34%; in experiment [4], 7.32%; in experiment [5], 66.5% (active); in experiment [6] it was 72.3% (active).

For the compound `CC(C)(C)OC(=O)N1Cc2ccccc2C[C@H]1C(=O)NCC(=O)Nc1ccc2c(c1)OCCO2`, the inhibition is 28.9% in experiment [1]; 1.92% in experiment [2]; 5.58% in experiment [3]; -7.64% in experiment [4]; -3.02% in experiment [5]; 52% (active) in experiment [6].

On to `Cc1nnc(-c2ccccc2)c(=O)n1/N=C/c1c(O)ccc2ccccc12`, for which the inhibition in experiment [1] is 40.6%; in experiment [2], 55% (active); in experiment [3], 57% (active); in experiment [4], 62.6% (active); in experiment [5], -12.9%; in experiment [6], 23.1%.

In the case of `Cc1ccc(/C=C2\SC(=S)N(CCCC(=O)NC3CCCC3)C2=O)cc1`, the inhibition in experiment [1] is 55.2% (active); in experiment [2], 14.5%; in experiment [3] it was 41.5%; in experiment [4], 14.4%; in experiment [5], 79.5% (active); in experiment [6] it was 89.4% (active).

As to `Cc1ccc(Sc2c(C=O)c3ccccc3n2C)cc1`, the inhibition in experiment [1] was 63.2% (active); in experiment [2], 42.4% (active); in experiment [3], 54% (active); in experiment [4], 46.9% (active); in experiment [5], 7.13%; in experiment [6], 42.5%.

With `CCN(CC)Cc1c(O)ccc2c([N+](=O)[O-])c(C)n(-c3ccc(OC)cc3)c12`, the inhibition is 69% (active) in experiment [1]; 50.9% (active) in experiment [2]; 68.7% (active) in experiment [3]; 54.7% (active) in experiment [4]; 15.8% in experiment [5]; 41.4% in experiment [6].

`OCCN1CCN(c2ncnc3ccc(Br)cc23)CC1`: the inhibition was 68.8% (active) in experiment [1]; 41.1% (active) in experiment [2]; 65.8% (active) in experiment [3]; 44.5% (active) in experiment [4]; 2.48% in experiment [5]; 36% in experiment [6].

Turning to `O=C(CCCN1C(=O)/C(=C/c2ccccc2Cl)SC1=S)NNC(=O)c1ccncc1`, the inhibition in experiment [1] is 14.7%; in experiment [2], 8.23%; in experiment [3], 10.8%; in experiment [4], 10.8%; in experiment [5], 40.6% (active); in experiment [6] it was 65.4% (active).

As for `O=C(c1cncc(Br)c1)N1CCc2ccccc2C1`, the inhibition is 46.3% (active) in experiment [1]; 33.3% (active) in experiment [2]; 46.3% in experiment [3]; 29.3% (active) in experiment [4]; 1.4% in experiment [5]; 15.9% in experiment [6].

Regarding `COc1ccccc1-c1cc2nc(-c3ccccc3)cc(N3CCN(C(=O)c4ccco4)CC3)n2n1`, the inhibition in experiment [1] was 30.4%; in experiment [2], 48.6% (active); in experiment [3], 17.6%; in experiment [4] it was 25.1%; in experiment [5], 62.7% (active); in experiment [6], 60.3% (active).

For `COc1ccc(Nc2ccnc3ccccc23)cc1`, the inhibition in experiment [1] was 41.8%; in experiment [2], 30.3% (active); in experiment [3], 52.8% (active); in experiment [4], 26.4% (active); in experiment [5], -20.9%; in experiment [6], 30%.

`COc1cncc(-c2cnc3sc(NCCc4ccccn4)nn23)c1`: the inhibition in experiment [1] is 56.8% (active); in experiment [2], 33.6% (active); in experiment [3], 48.4% (active); in experiment [4] it was 30.6% (active); in experiment [5], 3.51%; in experiment [6], 50.2% (active).

Consider `COc1ccc(-c2cn[nH]c2-c2ccc(O)cc2O)cc1`, for which the inhibition in experiment [1] was 67.1% (active); in experiment [2] it was 46.2% (active); in experiment [3], 53.9% (active); in experiment [4] it was 37.3% (active); in experiment [5] it was -0.83%; in experiment [6], 50% (active).

As to `Nc1ccc2c(c1)OC1(CCCC1)O2`, the inhibition in experiment [1] was 10.9%; in experiment [2], 4.56%; in experiment [3], -18.7%; in experiment [4], 15.4%; in experiment [5] it was -13%; in experiment [6], 45.4%.

Turning to `C=C1C(=O)[C@@]23[C@H](O)C[C@@H]4C(C)(C)CC[C@H](O)[C@@]4(C)[C@@H]2CC[C@@H]1[C@H]3O`, the inhibition in experiment [1] is 28.5%; in experiment [2], 49.6% (active); in experiment [3], -18%; in experiment [4], 46.2% (active); in experiment [5], 33.9%; in experiment [6] it was 66.4% (active).
